The campaign covered roughly 1,200 compounds. About 480 (40%) were called active. About 29% were inconclusive and are not listed. The call rests on the fitted dose curve; in most records, active means well fitted inhibition curve with a large enough effect; inconclusive means small, poorly fitted or top-dose-only effect; inactive means no such curve, though single readings can be large or run the other way. Some of the results follow.
Potency means the concentration at half of the fitted maximal effect.

A short description of this test: qHTS Assay to Find Inhibitors of Chronic Active B-Cell Receptor Signaling: Hit Validation in Primary Screen. Further: nearly all actives have a fitted effect of over 75% in size. The note with it: ABC-DLBCL IkB-luc/CBR ratio luminescence, 4 h; series mostly up to 46.1 µM. The essentials: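 Concentration series (3 nM to 46 uM) tested on TMD8 cells induced with doxycycline for 4 h. Filter-corrected green (IkBa fusion) over red (unfused) luciferase signal; Data were normalised to 10 uM MG-132 and untreated cell wells.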
For orientation: In qHTS, concentration-response curves come from the screen itself.
For the compound `O=C(CSc1ncccc1C(=O)O)c1ccc2ccccc2c1`, the Potency entry was “inactive”. On to `Cc1cccc(-n2c3nc(=O)[nH]c(=O)c-3cc3cc([N+](=O)[O-])ccc32)c1`, for which the Potency is 7.31 µM (active). With `N#C/C(=C\c1ccc(Cl)cc1)c1nc2ccccc2o1`, the Potency result is “inactive”.

For the compound `CCOC(=O)C1(C)C(C(=O)OC)=C(c2ccc(OC)cc2)c2ccccc2N1C(=O)OC` (stereo not given), the Potency entry was “inactive”. For the compound `CCCC1=Nc2cc(C(=O)NCCCOC(C)C)ccc2Sc2ccccc21`, the Potency is 20.6 µM (active). In the case of `CCOc1ccc2nc(NC(=O)c3ccccn3)sc2c1`, the Potency was 14.6 µM (active). For `Cc1ccc2[nH]c(C(=O)NN=C3CCCCC3)c(-c3ccccc3)c2c1`, the Potency entry is “inactive”. To `CC1=NN(C(N)=S)C(=O)C1N=Nc1ccc(C)c(Br)c1` (stereo not given) belongs “inactive”; to `COc1ccc(C2=Nn3c(nnc3-c3ccccc3OC)SC2)cc1OC`, 1.3 µM (active). Next, `CCOC(=O)c1cnc(Nc2nc3ccccc3o2)nc1CSC(=S)N(CC)CC`: “inactive”. Next, `CCOC(=O)/C=C/C(=O)OCC(=O)Nc1ccc(OC)c(Cl)c1`: “inactive”; `COc1ccccc1-c1cc(C(=O)Nc2cccnc2)no1`: “inactive”.

As to `N#Cc1cccc2c1-c1ccccc1/C2=N/NC(N)=S`, the Potency entry was “inactive”.

On to `CC(/C=N/NC(=O)c1cc(-c2ccncc2)nc2ccccc12)=C\c1ccco1`, for which the Potency was 1.64 µM (active). As for `CCn1c(SCC(=O)c2ccc(Cl)cc2)nnc1C(C)C`, the Potency result was “inactive”. As for `Nc1ncnc2c1ncn2[C@@H]1O[C@H](CNCc2cccc(C#Cc3ccccc3)c2)[C@@H](O)[C@H]1O`, the Potency entry was “inactive”. To `CCOC(=O)N1CCC(NC(=O)CS(=O)(=O)Cc2nc(-c3ccccc3C)oc2C)CC1` belongs “inactive”. To `Oc1ccc(Nc2nc(-c3cccnc3)cs2)cc1` belongs 16.4 µM (active). Next, `COc1ccc(C(=O)NN(C)c2nc(C(F)(F)F)nc3ccccc23)cc1`: 0.291 µM (active).

With `CN(C)c1ccc2c(c1)OC(N)=C(C#N)C2c1cccc(F)c1` (stereo not given), the Potency was 0.82 µM (active). Take `Cc1ccc(NS(=O)(=O)c2ccc(-c3cnc(C4CC4)o3)cc2)c(C)c1`: the Potency was 3.26 µM (active). Next, `CCOc1cc(-c2cc(-c3ccc(NC(C)=O)cc3)nc(N)c2C#N)ccc1O`: 20.6 µM (active). Next, `COc1cc(C(=O)NNC(=S)Nc2ccc(S(N)(=O)=O)cc2)cc(OC)c1OC`: “inactive”; `CC(C)COc1ccc(C(=O)Nc2cc(S(=O)(=O)N3CCOCC3)ccc2N2CCCC2)cc1`: “inactive”. To `O=C(Nc1nc2c(F)cc(F)cc2s1)c1ccccn1` belongs 13 µM (active).

Consider `COc1cc(OC)c2c(c1)OC(=O)CC2c1cc(OC)c(OC)c(OC)c1` (stereo not given), for which the Potency result was “inactive”. To `O=S1(=O)[C@H]2C[C@H](CO)O[C@@]2(CO)CN1Cc1ccc(-c2cccc(Cl)c2)cc1` belongs “inactive”; to `COc1cc(OC)cc(C(=O)NCc2ccc3c(c2)CCN3C(=O)c2ccccc2)c1`, 10.3 µM (active). To `COCCn1c(-c2cccc([N+](=O)[O-])c2)nc2c1c(=O)[nH]c(=O)n2Cc1ccccc1` belongs “inactive”. As for `COC(=O)Nc1nc(-c2ccccc2)c(C(=O)c2ccc(Cl)cc2)s1`, the Potency was 3.66 µM (active). Take `COc1ccc(NS(=O)(=O)c2cc(-c3cnc(C4CC4)o3)ccc2C)cc1`: the Potency was 23.1 µM (active). Next, `O=[N+]([O-])c1cc(F)c2cccnc2c1O`: “inactive”; `CC(C)c1ccc(/C=N/NC(=O)c2ccccc2Cl)cc1`: 20.6 µM (active).

Regarding `COc1cc2c(cc1C1NC(=S)NC(C)=C1C(N)=O)CCCC2` (stereo not given), the Potency entry is “inactive”. To `Cc1ccc(S(=O)(=O)N(C)C[C@@H]2Oc3ccc(NC(=O)CCC(F)(F)F)cc3CC(=O)N([C@@H](C)CO)C[C@@H]2C)cc1` belongs 9.2 µM (active). To `COc1ccc(/C=N/NC(=O)CCn2cnc(-c3ccccc3)c2-c2ccccc2)cc1OC` belongs 16.4 µM (active); to `O=C(Nc1nc2ccc(F)cc2s1)c1ccccn1`, 1.46 µM (active); to `Cc1cc(C)c2cc(C=O)c(Cl)nc2c1`, 3.66 µM (active).

For `COc1ccc(-c2noc(CSc3nc(N)c(-c4ccccc4)c(=O)[nH]3)n2)cc1OC`, the Potency was 7.31 µM (active). To `COc1cccc(CSc2nc3ccccc3cc2C=O)c1` belongs 2.59 µM (active); to `CCOC(=O)c1[nH]c(C)c(C(=O)c2ccc(C)cc2)c1C`, “inactive”; to `C[C@H]1C[C@@H]2[C@H]([C@@H](O)C[C@@]3(C)[C@H]2CC[C@]3(O)C(=O)CO)[C@@]2(C)C=CC(=O)C=C12`, “inactive”. To `O=C(c1ccc(Cl)cc1)c1cc([N+](=O)[O-])ccc1N1CCOCC1` belongs 5.8 µM (active). Next, `CCOC(=O)C(C)N1C(=O)S/C(=C/c2ccc3c(c2)n(C)c(=O)n3C)C1=O` (stereo not given): 18.4 µM (active).

As for `CCOc1ccc(Nc2cc(C)nc(-n3nc(C)cc3C)n2)cc1`, the Potency is 3.26 µM (active). `COc1ccc(NC(=O)C(=O)c2cn(CC(=O)N3CCCC3)c3ccccc23)cc1`: the Potency is 9.2 µM (active). To `COc1ccc(C(=O)/C=C2/c3ccccc3CC(C)(C)N2C)cc1` belongs 20.6 µM (active); to `COCCCNC(=O)C(=O)Nc1ccc2c(c1)N(S(=O)(=O)c1cccs1)CCC2`, 16.4 µM (active). Next, `Cc1ccc(/C=N/NC(=O)COc2ccccc2-c2ccccc2)cc1`: 0.291 µM (active); `COc1ccc(-c2c/c(=N\c3nc(-c4ccccc4)c(C)s3)c3ccccc3o2)cc1O`: 8.2 µM (active).

With `Cc1cccc(C)c1NC(=O)CNC(=O)CNC(=O)Cc1cccc2ccccc12`, the Potency result is “inactive”. Next, `CCOCCCNC(=O)c1ccc2c(c1)N=C(CC)c1cc(Br)ccc1S2`: 0.259 µM (active); `COc1cccc(CN2c3ccc(Br)cc3C(=O)CS2(=O)=O)c1`: “inactive”. In the case of `O=C(CSc1cc(Cl)ccc1Cl)Nc1ccc(N2CCOCC2)cc1`, the Potency result is “inactive”.

Regarding `COc1ccccc1CNC(=O)CSc1ccc(C)cc1`, the Potency entry was “inactive”.
